Laboratory results published in PubChem BioAssay (EPA / NIEHS).
“And” between values parts separate entries of the source, which are not always exact repeats. Equal entries are not always repeated. Some structures have more than one record in an assay (separate samples or runs), and their calls can disagree. The source made the active and inactive calls. How the source made its calls: active means hit-call score of the fitted dose curve at least 0.9, where 1 is the maximum; inactive means score below 0.9.

Key:
[1] = target: Transcription factor E2F1 (Homo sapiens) (UniProt Q01094); assay: ATG_E2F_CIS: Attagene CIS-FACTORIAL HepG2 Assay for human E2F Transcription Factor 1 (AID 2282935); settings: HepG2 Attagene cis-reporter, E2F reporter RNA transcripts; actives raise or lower the signal
Chain of Transcription factor E2F1 (Homo sapiens) (Q01094 whole entry, looked up): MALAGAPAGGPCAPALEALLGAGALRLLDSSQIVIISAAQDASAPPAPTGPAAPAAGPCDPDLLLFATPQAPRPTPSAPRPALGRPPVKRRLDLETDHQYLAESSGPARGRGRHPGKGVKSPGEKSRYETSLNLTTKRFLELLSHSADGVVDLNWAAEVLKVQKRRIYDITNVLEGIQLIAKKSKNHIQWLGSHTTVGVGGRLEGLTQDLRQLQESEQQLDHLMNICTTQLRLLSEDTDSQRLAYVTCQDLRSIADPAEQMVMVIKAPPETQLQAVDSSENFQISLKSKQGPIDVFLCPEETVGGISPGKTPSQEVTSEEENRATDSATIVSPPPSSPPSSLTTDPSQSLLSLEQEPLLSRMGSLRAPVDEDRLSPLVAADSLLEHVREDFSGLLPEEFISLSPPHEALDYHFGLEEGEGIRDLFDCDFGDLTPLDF
Procedure, shortened: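 In this cis-factorial format, endogenous factor activity drives transfected reporters in HepG2; transcripts collected at 24 h are quantified by fluorescence after RT-PCR and capillary separation.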

[2] = ATG_E_Box_CIS: Attagene CIS-FACTORIAL HepG2 Assay for human Enhancer Box (E-box) (AID 2282936); settings: HepG2 E-box cis-reporter transcription, actives raise or lower the signal
Procedure, shortened: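 Measured 24 h post-dosing in HepG2 cells transfected with multiple cis-regulated reporter units, signal being reporter mRNA induction detected by fluorescent RT-PCR with capillary electrophoresis; gain or loss fitted against DMSO.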

[3] = ATG_M_61_CIS: Attagene CIS-FACTORIAL HepG2 Assay for M61 Transcription Factor (Internal Marker) (AID 2282937); settings: HepG2 Attagene CIS-FACTORIAL M61 internal marker reporter; actives raise or lower the signal
Procedure, shortened: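 HepG2 cells transiently transfected with multiplexed cis-promoter reporter units reporting endogenous transcription factor activity, measured 24 h after dosing. Reporter mRNA quantified by RT-PCR and capillary electrophoresis; bidirectional fit against DMSO baseline.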

[4] = ATG_EGR_CIS: Attagene CIS-FACTORIAL HepG2 Assay for human Early Growth Response 1 (EGR1) (AID 2282938); settings: HepG2 Attagene CIS-FACTORIAL EGR reporter mRNA; actives raise or lower the signal
Procedure, shortened: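 HepG2 cells transiently transfected with cis-element-driven multiplexed reporter units, dosed for 24 h. EGR1-element reporter mRNA quantified by RT-PCR, 6-FAM labelling, HpaI digestion and capillary electrophoresis; bidirectional fit versus DMSO.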

[5] = ATG_M_19_CIS: Attagene CIS-FACTORIAL HepG2 Assay for M19 Transcription Factor (Internal Marker) (AID 2282939); settings: HepG2 Attagene CIS-FACTORIAL M19 internal marker reporter; actives raise or lower the signal
Procedure, shortened: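 Signals come from fluorescence of labelled reporter-specific PCR fragments resolved by capillary electrophoresis, following 24 h treatment of HepG2 cells transfected with cis-promoter reporter units; activity was fitted in both directions relative to DMSO.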

[6] = ATG_Ets_CIS: Attagene CIS-FACTORIAL HepG2 Assay for human Erythroblast Transformation Specific (ETS) (AID 2282941); settings: HepG2 ETS cis-reporter transcription, actives raise or lower the signal
Procedure, shortened: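 RT-PCR/capillary electrophoresis fluorescence read-out of reporter mRNA; HepG2 transient multi-reporter transfection; 24 h compound exposure; gain or loss of signal fitted bidirectionally relative to DMSO.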

[7] = target: Hepatocyte nuclear factor 3-beta (Homo sapiens) (UniProt Q9Y261); assay: ATG_FoxA2_CIS: Attagene CIS-FACTORIAL HepG2 Assay for human Forkhead box A2 (FOXA2) (AID 2282942); settings: HepG2 cis-reporter transcription factor activity, 24 h; actives raise or lower the signal
Chain of Hepatocyte nuclear factor 3-beta (Homo sapiens) (Q9Y261 whole entry, looked up): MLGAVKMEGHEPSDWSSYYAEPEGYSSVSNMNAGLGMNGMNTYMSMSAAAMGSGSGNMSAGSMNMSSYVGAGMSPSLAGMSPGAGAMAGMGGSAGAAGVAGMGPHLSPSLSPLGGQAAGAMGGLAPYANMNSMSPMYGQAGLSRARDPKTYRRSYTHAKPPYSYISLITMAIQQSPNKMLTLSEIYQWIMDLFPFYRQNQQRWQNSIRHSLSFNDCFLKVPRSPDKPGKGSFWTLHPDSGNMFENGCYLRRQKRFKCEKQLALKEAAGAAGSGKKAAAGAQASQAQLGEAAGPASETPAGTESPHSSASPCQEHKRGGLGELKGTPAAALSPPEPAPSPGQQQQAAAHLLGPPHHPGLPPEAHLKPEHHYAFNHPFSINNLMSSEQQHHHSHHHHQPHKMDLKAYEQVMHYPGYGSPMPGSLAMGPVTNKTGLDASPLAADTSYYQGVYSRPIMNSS
Procedure, shortened: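 HepG2 transiently transfected with a multiplexed cis-promoter reporter library read endogenous FOXA2 activity. After 24 h compound exposure, reporter mRNA was quantified by RT-PCR, HpaI digestion and capillary electrophoresis. Bidirectional fit against DMSO.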

[8] = ATG_FoxO_CIS: Attagene CIS-FACTORIAL HepG2 Assay for human Forkhead box O (FoxO) (AID 2282943); settings: HepG2 Attagene cis-reporter, FoxO element, mRNA; actives raise or lower the signal
Procedure, shortened: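 HepG2 cells transiently transfected with cis-promoter-driven multiple reporter transcription units; 24 h after chemical dosing, reporter mRNA quantified by RT-PCR, fluorescent primer extension, HpaI digestion and capillary electrophoresis. Bidirectional fitting versus DMSO baseline.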

[9] = ATG_GATA_CIS: Attagene CIS-FACTORIAL HepG2 Assay for human GATA Binding Protein (AID 2282944); settings: HepG2 GATA cis-element reporter, Attagene multiplex mRNA; actives raise or lower the signal
Procedure, shortened: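 After transfecting HepG2 cells with multiple cis-regulated reporter units, chemicals are dosed for 24 h; isolated RNA undergoes RT-PCR and fluorescent labeling before capillary electrophoresis, with activity expressed against DMSO.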

[10] = ATG_GLI_CIS: Attagene CIS-FACTORIAL HepG2 Assay for human Zinc Finger Protein GLI1 (AID 2282945); settings: HepG2, Attagene cis-factorial reporter mRNA, GLI element; actives raise or lower the signal
Procedure, shortened: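 HepG2 cells transiently transfected with cis-promoter multiplexed reporter units report endogenous transcription factor activity. After 24 h chemical exposure, reporter mRNA was quantified by RT-PCR, 6-FAM labelling, HpaI digestion and capillary electrophoresis, with bidirectional fitting against DMSO.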

[11] = ATG_ISRE_CIS: Attagene CIS-FACTORIAL HepG2 Assay for human Interferon Regulatory Factor 1 (IRF1) binding to an Interferon-Stimulated Response Element (ISRE) (AID 2282948); settings: HepG2 ISRE cis-reporter (Attagene), mRNA transcription readout; actives raise or lower the signal
Procedure, shortened: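 Read-out: fluorescent RT-PCR products resolved by capillary electrophoresis, reporting endogenous transcription factor activity via ISRE-driven reporter mRNA in transfected HepG2 cells dosed for 24 h; gain or loss fitted relative to DMSO.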

[12] = ATG_M_32_CIS: Attagene CIS-FACTORIAL HepG2 Assay for M32 Transcription Factor (Internal Marker) (AID 2282949); settings: HepG2 Attagene cis-factorial M32 reporter, mRNA; actives raise or lower the signal;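 further: background control marker of the multiplexed CIS panel rather than a real target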
Procedure, shortened: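 Transient MRTU transfection of HepG2; 24 h compound treatment; TriZol RNA, oligo(dT) RT, reporter PCR, 6-FAM primer extension, HpaI cut, CE. Gain/loss of signal vs DMSO.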

[13] = ATG_M_06_CIS: Attagene CIS-FACTORIAL HepG2 Assay for M06 Transcription Factor (Internal Marker) (AID 2282950); settings: HepG2 Attagene CIS-FACTORIAL M06 internal marker reporter; actives raise or lower the signal
Procedure, shortened: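 HepG2 liver cells, 24 h exposure. Reporter transcripts from transfected cis-element constructs quantified by RT-PCR/capillary electrophoresis fluorescence. Bidirectional curve fit against DMSO.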

[14] = target: Hypoxia-inducible factor 1-alpha (Homo sapiens) (UniProt Q16665); assay: ATG_HIF1a_CIS: Attagene CIS-FACTORIAL HepG2 Assay for human Hypoxia Inducible Factor 1 (HIF1A) (AID 2282951); settings: HepG2 Attagene cis-factorial HIF1a reporter transcription; actives raise or lower the signal
Chain of Hypoxia-inducible factor 1-alpha (Homo sapiens) (Q16665 whole entry, looked up): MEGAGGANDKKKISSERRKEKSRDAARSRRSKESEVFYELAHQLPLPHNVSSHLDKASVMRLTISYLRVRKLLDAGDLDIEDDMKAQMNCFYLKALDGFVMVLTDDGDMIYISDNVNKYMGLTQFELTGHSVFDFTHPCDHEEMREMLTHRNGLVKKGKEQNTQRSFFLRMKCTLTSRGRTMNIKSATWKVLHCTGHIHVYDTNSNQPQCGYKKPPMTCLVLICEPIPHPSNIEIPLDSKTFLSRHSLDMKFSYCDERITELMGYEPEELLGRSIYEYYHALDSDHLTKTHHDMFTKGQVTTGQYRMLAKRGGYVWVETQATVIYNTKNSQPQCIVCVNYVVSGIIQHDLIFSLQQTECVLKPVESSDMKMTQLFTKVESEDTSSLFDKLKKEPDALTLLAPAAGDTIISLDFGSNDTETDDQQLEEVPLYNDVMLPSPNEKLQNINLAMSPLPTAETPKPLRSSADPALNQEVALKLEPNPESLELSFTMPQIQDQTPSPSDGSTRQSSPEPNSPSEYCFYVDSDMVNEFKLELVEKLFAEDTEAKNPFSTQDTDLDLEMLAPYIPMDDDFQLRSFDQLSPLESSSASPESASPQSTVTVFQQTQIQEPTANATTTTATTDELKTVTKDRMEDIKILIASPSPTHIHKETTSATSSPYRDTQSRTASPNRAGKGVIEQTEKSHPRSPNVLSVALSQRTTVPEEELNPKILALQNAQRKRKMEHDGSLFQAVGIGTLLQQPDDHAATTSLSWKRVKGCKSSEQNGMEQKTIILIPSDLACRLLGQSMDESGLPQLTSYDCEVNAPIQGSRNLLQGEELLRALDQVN
Procedure, shortened: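 HepG2 cells transiently transfected with multiple cis-regulated reporter transcription units measure endogenous transcription factor activity. After 24 h exposure, reporter mRNA is quantified by RT-PCR with 6-FAM labelling, HpaI digestion and capillary electrophoresis. Bidirectional fitting against DMSO.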

[15] = target: Hepatocyte nuclear factor 6 (Homo sapiens) (UniProt Q9UBC0); assay: ATG_HNF6_CIS: Attagene CIS-FACTORIAL HepG2 Assay for human Hepatocyte Nuclear Factor 6 (HNF6) (AID 2282952); settings: HepG2 Attagene cis-factorial HNF6 reporter transcription; actives raise or lower the signal
Chain of Hepatocyte nuclear factor 6 (Homo sapiens) (Q9UBC0 whole entry, looked up, the tested form may be a part): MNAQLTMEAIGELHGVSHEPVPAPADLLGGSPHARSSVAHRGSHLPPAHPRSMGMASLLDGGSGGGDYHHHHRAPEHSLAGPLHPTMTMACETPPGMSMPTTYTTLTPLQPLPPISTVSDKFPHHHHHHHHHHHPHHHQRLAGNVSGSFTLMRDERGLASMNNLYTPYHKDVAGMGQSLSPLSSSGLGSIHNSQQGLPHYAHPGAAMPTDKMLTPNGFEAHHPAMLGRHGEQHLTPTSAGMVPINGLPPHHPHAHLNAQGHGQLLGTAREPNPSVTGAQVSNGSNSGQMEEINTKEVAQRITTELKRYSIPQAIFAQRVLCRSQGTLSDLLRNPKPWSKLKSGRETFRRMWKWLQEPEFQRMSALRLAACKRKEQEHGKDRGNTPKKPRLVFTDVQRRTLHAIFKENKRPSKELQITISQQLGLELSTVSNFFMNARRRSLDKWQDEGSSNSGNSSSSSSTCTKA
Procedure, shortened: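 Readout: fluorescent reporter-transcript fragments resolved by capillary electrophoresis after RT-PCR, reflecting endogenous factor activity in transfected HepG2. Exposure 24 h. Gain or loss of signal fitted bidirectionally against DMSO.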

[16] = target: Heat shock factor protein 1 (Homo sapiens) (UniProt Q00613); assay: ATG_HSE_CIS: Attagene CIS-FACTORIAL HepG2 Assay for human Heat Shock Transcription Factor 1 (HSE) (AID 2282953); settings: HepG2 HSE cis-reporter, Attagene RNA transcription; actives raise or lower the signal
Chain of Heat shock factor protein 1 (Homo sapiens) (Q00613 whole entry, looked up, the tested form may be a part): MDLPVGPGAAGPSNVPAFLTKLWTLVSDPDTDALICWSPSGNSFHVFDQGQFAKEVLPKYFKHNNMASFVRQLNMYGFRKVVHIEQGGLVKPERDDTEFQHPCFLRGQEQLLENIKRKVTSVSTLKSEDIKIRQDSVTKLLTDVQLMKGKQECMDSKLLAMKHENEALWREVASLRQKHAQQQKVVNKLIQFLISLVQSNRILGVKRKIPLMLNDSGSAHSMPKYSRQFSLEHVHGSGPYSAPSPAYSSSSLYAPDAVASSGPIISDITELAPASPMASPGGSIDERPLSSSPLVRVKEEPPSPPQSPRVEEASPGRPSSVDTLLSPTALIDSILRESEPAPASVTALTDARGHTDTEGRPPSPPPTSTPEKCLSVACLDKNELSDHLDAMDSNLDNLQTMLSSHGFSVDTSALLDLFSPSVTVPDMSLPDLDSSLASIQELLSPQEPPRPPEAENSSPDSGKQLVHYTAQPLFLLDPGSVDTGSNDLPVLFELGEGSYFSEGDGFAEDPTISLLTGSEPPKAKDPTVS
Procedure, shortened: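 Endogenous transcription factor activity captured via cis-promoter reporter units transfected into HepG2; treatment lasted 24 h. Fluorescence intensity of reporter fragments analysed with bidirectional curve fitting, DMSO baseline.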

[17] = ATG_MRE_CIS: Attagene CIS-FACTORIAL HepG2 Assay for human Metal Responsive Element (MRE) (AID 2282954); settings: HepG2 MRE cis-reporter transcription, Attagene multiplex; actives raise or lower the signal
Procedure, shortened: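 Readout: capillary electrophoresis of 6-FAM-labelled, HpaI-digested RT-PCR reporter products. System: HepG2 cells carrying transient multiplexed cis reporters, dosed 24 h. Analysis: bidirectional fit, DMSO baseline.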

[18] = ATG_ERE_CIS: Attagene CIS-FACTORIAL HepG2 Assay for Estrogen Response Element (ERE) (AID 2282940); settings: HepG2 ERE cis-reporter, Attagene RNA transcript; actives raise or lower the signal
Procedure, shortened: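 Fluorescence of capillary-separated, FAM-labelled reporter cDNA fragments indicates reporter mRNA levels in HepG2 cells exposed to chemicals for 24 h. Transient transfection with cis-regulated units; data fitted in both directions against DMSO.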

[19] = target: Bile acid receptor (Homo sapiens) (UniProt Q96RI1); assay: ATG_IR1_CIS: Attagene CIS-FACTORIAL HepG2 Assay for human Nuclear Receptor Subfamily 1 Group H Member 4 (NR1H4), IR1 submotif (AID 2282946); settings: IR1 reporter transcription, actives raise or lower the signal
Chain of Bile acid receptor (Homo sapiens) (Q96RI1 whole entry, looked up): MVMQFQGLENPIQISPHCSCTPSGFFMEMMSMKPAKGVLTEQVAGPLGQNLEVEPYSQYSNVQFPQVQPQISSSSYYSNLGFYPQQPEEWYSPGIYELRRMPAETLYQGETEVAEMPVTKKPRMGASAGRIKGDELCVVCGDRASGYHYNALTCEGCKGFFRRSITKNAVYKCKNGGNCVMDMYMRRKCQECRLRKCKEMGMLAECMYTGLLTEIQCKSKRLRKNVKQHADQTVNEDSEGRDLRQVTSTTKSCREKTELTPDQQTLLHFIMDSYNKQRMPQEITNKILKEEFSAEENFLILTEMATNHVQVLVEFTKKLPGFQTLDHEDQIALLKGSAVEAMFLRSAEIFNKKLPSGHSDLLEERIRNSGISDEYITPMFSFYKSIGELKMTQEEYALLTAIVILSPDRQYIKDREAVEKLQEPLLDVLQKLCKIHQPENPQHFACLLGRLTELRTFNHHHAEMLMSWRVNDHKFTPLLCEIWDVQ
Procedure, shortened: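 Readout: reporter transcript levels by RT-PCR with fluorescent capillary electrophoresis, from HepG2 cells transiently transfected with multiplexed cis-regulated reporters and dosed 24 h. Gain- or loss-of-signal fitted versus DMSO negative control.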

[20] = ATG_GRE_CIS: Attagene CIS-FACTORIAL HepG2 Assay for human Glucocorticoid Response Elements (GRE) (AID 2282947); settings: HepG2 GRE cis-reporter, Attagene multiplex mRNA; actives raise or lower the signal
Procedure, shortened: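 HepG2, transient cis-reporter transfection, 24 h. Reporter mRNA: RT-PCR then CE, fluorescence. Fit both directions vs DMSO.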

Measured: AC50

CC(C)(c1ccc(O)cc1)c1ccc(O)cc1
active: [4] 100 µM [middle of 6 runs] | [6] 101 µM and 33.7 µM | [7] 58.2 µM | [8] 57.7 µM | [10] 58.5 µM | [11] 142 µM [middle of 5 runs] | [14] 179 µM | [15] 45.7 µM | [16] 153 µM [middle of 6 runs]
inactive: [1] | [2] | [3] | [4] | [5] | [6] | [7] | [8] | [9] | [10] | [11] | [12] | [13] | [14] | [15] | [16] | [17]

c1ccc2[nH]c(-c3cscn3)nc2c1
inactive: all assays above

CC(=O)S[C@@H]1CC2=CC(=O)CC[C@]2(C)[C@H]2CC[C@@]3(C)[C@@H](CC[C@@]34CCC(=O)O4)[C@H]12
inactive: [1] | [2] | [3] | [4] | [5] | [18] | [6] | [7] | [8] | [9] | [10] | [20] | [11] | [12] | [13] | [14] | [15] | [16] | [17]
active: [2] 7.33 µM and 26.6 µM and 18.4 µM | [4] 17.6 µM and 27.2 µM | [6] 100 µM | [11] 48.9 µM and 26.1 µM and 48.1 µM | [16] 171 µM | [17] 76.9 µM [middle of 4 runs]

CCCCOC(=O)[C@@H](C)Oc1ccc(Oc2ccc(C(F)(F)F)cn2)cc1
active: [18] 59.1 µM
inactive: all other assays above

COC(=O)c1ccccc1S(=O)(=O)NC(=O)Nc1nc(OC(F)F)cc(OC(F)F)n1
inactive: all assays above

COC(=O)c1ccc(CNS(C)(=O)=O)cc1S(=O)(=O)NC(=O)Nc1nc(OC)cc(OC)n1
inactive: all assays above

CCOC(=O)C(C)Oc1ccc(Oc2cnc3cc(Cl)ccc3n2)cc1 (stereo unspecified)
not listed: [16]
inactive: all other assays above

CCN(Cc1c(F)cccc1Cl)c1c([N+](=O)[O-])cc(C(F)(F)F)cc1[N+](=O)[O-]
active: [18] 1.81 µM
not listed: [20]
inactive: all other assays above

S=C(S)NCCNC(=S)S.[Mn+2].[S-]C([S-])=NCCN=C([S-])[S-].[Zn+2]
inactive: [1] | [2] | [3] | [4] | [5] | [6] | [7] | [8] | [9] | [10] | [20] | [11] | [12] | [13] | [14] | [15] | [16] | [17]
active: [4] 16.2 µM and 16.5 µM and 3.53 µM | [11] 9.92 µM and 10.9 µM and 50 µM | [14] 18.3 µM and 976 nM

CCCOC(=O)c1ccc(C(=O)OCCC)nc1
inactive: all assays above

CCCCOC(=O)C(C)Oc1ccc(Oc2ccc(C(F)(F)F)cn2)cc1 (stereo unspecified)
inactive: all assays above

COc1nc(C)nc(NC(=O)NS(=O)(=O)c2ccccc2OCCCl)n1
inactive: [1] | [2] | [3] | [4] | [5] | [18] | [6] | [7] | [8] | [9] | [10] | [19] | [20] | [11] | [12] | [13] | [14] | [15] | [16] | [17]
active: [19] 8.66 µM
